SMN2 splice up – qHTS Assay for Enhancers of SMN2 Splice Variant Expression; HEK293 SMN2-luciferase splicing reporter, luminescence, 30-36 h; Potency, µM (titrated, usually from 46.1 µM), hits mostly activators; 2.8% of 210,000 active; AID 1458, 2008; also: nearly all actives have a fitted effect of over 55% in size
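qHTS luciferase splicing reporter: luminescence rises when SMN2 exon 7 is included in transfected HEK293 cells. Compound exposure lasted 30-36 h at 37C, with 4.5 mM final sodium butyrate as control, followed by a ONE-Glo read.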
NPC1 promoter act – qHTS Assay for NPC1 Promoter Activators; Huh7 NPC1 promoter luciferase reporter, 24 h; 2.4% of 320,000 active; AID 485313, 2010; Potency, µM (doses to about 9.22 µM), hits mostly activators; also: nearly all actives have a fitted effect of over 60% in size
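Stable NPC1-promoter luciferase Huh7 line; cpd (DMSO) 24 h, 37 °C, 5% CO2; Amplite luciferase reagent 10 min RT; luminescence readout. qHTS format.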
Rab9 promoter act – qHTS Assay for Rab9 Promoter Activators; 2.8% of 320,000 active; Potency, µM (series often up to 9.22 µM), usual class: activators; Huh7 Rab9 promoter-luciferase reporter, luminescence, 24 h; also: nearly all actives have a fitted effect of over 60% in size
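Huh7 cells stably carrying a Rab9 promoter-luciferase reporter, 1500 cells per well in OP-MEM I with 10% FBS, treated with compound 24 hours at 37C. Luciferase activity read by luminescence after 10 minutes with Amplite reagent.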
ELG1 genotox – qHTS screen for small molecules that induce genotoxicity in human embryonic kidney (HEK293T) cells expressing luciferase-tagged ELG1 | HEK293T ELG1-luciferase reporter, luminescence, 16 h | Potency, µM (doses to about 46 µM), most hits filed as activators | 1.3% of 330,000 active | AID 504466, 2011; also: nearly all actives have a fitted effect of over 60% in size
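16 hr compound incubation (37 °C, 5% CO2) of HEK293T cells carrying luciferase-tagged ELG1; luciferase then measured by ONE-Glo luminescence after 30 min at RT.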
FLuc modulator – qHTS profiling assay for firefly luciferase inhibitor/activator using purifed enzyme and Km concentrations of substrates (counterscreen for miR-21 project) | 6.9% of 360,000 active | AID 588342, 2011 | Potency, µM (highest dose often 57.5 µM), actives largely listed as inhibitors | purified FLuc, Km substrates, luminescence inhibition; also: nearly all actives have a fitted effect of over 55% in size
Target sequence (P08659 whole entry, looked up): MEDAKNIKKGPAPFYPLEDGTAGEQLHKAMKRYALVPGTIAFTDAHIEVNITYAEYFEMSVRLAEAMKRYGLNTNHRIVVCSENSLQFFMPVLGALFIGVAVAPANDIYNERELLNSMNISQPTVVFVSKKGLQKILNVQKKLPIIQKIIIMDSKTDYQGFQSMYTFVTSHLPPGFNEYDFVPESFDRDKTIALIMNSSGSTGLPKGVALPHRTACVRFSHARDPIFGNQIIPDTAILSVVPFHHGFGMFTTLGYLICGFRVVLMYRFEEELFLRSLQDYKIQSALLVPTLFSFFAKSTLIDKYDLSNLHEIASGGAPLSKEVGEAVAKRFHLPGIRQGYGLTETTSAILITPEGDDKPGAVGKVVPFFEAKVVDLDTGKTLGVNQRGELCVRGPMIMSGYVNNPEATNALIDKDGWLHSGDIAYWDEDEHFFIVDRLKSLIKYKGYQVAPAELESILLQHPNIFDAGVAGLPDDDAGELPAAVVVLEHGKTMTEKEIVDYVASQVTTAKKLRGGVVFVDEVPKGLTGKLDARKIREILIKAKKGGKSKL
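Purified P. pyralis luciferase, 10 nM final, with Km-level 10 uM D-luciferin and 10 uM ATP in 50 mM Tris acetate pH 7.5, 10 mM Mg acetate, 0.01% Tween-20, 0.05% BSA; 6-point qHTS titration about 60 µM downward; luminescence read.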
Luc counter – Counterscreen for Luciferase (Kinase-Glo TM) Inhibition; Potency, µM (top dose mostly 38.3 µM), hits mostly inhibitors; AID 1379, 2008; Kinase-Glo luciferase, ATP luminescence, 8 min; 0.28% of 200,000 active; also: nearly all actives have a fitted effect of over 60% in size
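Luminescence was the read-out, taken after 8-minute incubation at ambient temperature. Luciferase turned over luciferin with 10 uM ATP in imidazole pH 7.2 buffer containing KCl, MgCl2, Tween 20 and BSA.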
Numbers stand for hits; . = inactive; ? = inconclusive; / = no result shown; [ ] = remark or other dose. Hits are enriched below; roughly 7.3% of the tested compounds scored in any of these assays. Calls follow the shape of the dose curve; as a rule, active = well fitted curve in the direction sought with a large enough effect; inconclusive = small, poorly fitted or top-dose-only effect, or another doubt; inactive = no such curve, though single readings can be large; an effect the other way counts as inactive or inconclusive.

SMILES | SMN2 splice up | NPC1 promoter act | Rab9 promoter act | ELG1 genotox | FLuc modulator | Luc counter
COc1ccc(C2NN=C(c3ccc(C)cc3)S2)cc1OC (configuration not stated) | 11µM | 2.2µM | 1.4µM | ? | 2.4µM | .
CC(C)C1=C[C@@]23CC[C@@H]4[C@](C)(CCC[C@@]4(C)C(=O)O)[C@@H]2C[C@@H]1[C@@H](C(=O)O)[C@@H]3C(=O)O | .[9.22 µM] | / | / | / | / | .[7.66 µM]
Cc1ccc(Cc2nc3ccccc3nc2SCC(=O)N2CCCCC2C)cc1 (configuration not stated) | / | / | / | / | . | /
Cc1nn(-c2nc3ccccc3[nH]2)c(N)c1-c1ccccc1 | 2µM | 1.6µM | 0.63µM | ? | 1.9µM | .
COC(=O)c1nnn(CC(=O)Nc2c(C)cccc2C)c1N | . | / | / | / | . | /
CCOc1ccc(C(=O)NCC(=O)OCC(=O)Nc2nnc(-c3ccccc3)o2)cc1 | / | . | . | . | 13.5µM | /
O=C(/C=C/Nc1ccc(F)cc1)c1ccc(Oc2ncccn2)cc1 | . | . | ? | . | ? | .
COc1ccc(NC(=O)c2ccc3snnc3c2)cc1 | 13µM | ? | 2.8µM | ? | 9.5µM | .
Cc1ccc(O)c(-c2cc(-c3ccccc3F)[nH]n2)c1 | 11µM | . | . | 11µM | 13µM | .
O=C(Nc1ccccc1Cl)c1sc2cccc(Cl)c2c1Cl | . | / | / | / | ? | /
Cc1ccn2c(Nc3ccc4c(c3)OCCO4)c(-c3ccc(Cl)s3)nc2c1 | . | / | / | / | 6µM | /
COc1ccccc1C(=O)N/N=C/c1cnc2ccccc2n1 | 16µM | ? | ? | ? | ? | .
O=C1Nc2ccccc2/C1=C\C(=O)c1ccccc1 | / | . | . | . | ? | /
CC(C)c1cc(N2CCOCC2)n2ncc(-c3ccccc3)c2n1 | / | . | . | . | . | /
CCN(CC)CCCNc1oc(-c2ccc(OC)cc2)nc1C#N | / | / | / | / | . | /
CCC(=O)N1CCN(c2ccc(NC(=O)c3ccc4c(c3)OCCO4)cc2)CC1 | . | . | . | ? | . | .
COc1ccc(Nc2ncnc3c2oc2ccccc23)cc1 | 11µM | 2.5µM | 1.3µM | 8.9µM | 9.5µM | .
Cc1cccc(NC(=O)N2CCC(CN3CCCCCC3)CC2)c1C | / | / | / | / | . | /
O=C(Oc1ccc2c(c1)OCO2)c1ccc(F)cc1Cl | . | . | ? | . | 2.69µM | ?
O=C(c1ccco1)N1CCN(c2ccc(Cl)cc2)CC1 | 11µM | ? | ? | ? | 17µM | .
O=C(Nc1ccc2c(c1)OCO2)c1cc(C2CC2)on1 | 11µM | 1.6µM | 1.4µM | 2.1µM | 4.3µM | .
Cc1cc(C)n(-c2ccc(OCC(=O)O)nn2)n1 | . | . | . | . | . | .
ClC1(Cl)CC1CSc1nc2ccccc2[nH]1 (configuration not stated) | ? | ? | ? | . | 17µM | .
O=C(c1ccccc1)n1ccn(-c2ccccc2)c1=S | . | . | . | . | . | .
Cc1ccc(NCCC(=O)c2ccc(Cl)c(Cl)c2)cc1 | . | . | . | . | . | .
SMILES | SMN2 splice up | NPC1 promoter act | Rab9 promoter act | ELG1 genotox | FLuc modulator | Luc counter
Cc1ccccc1OCC(=O)Nc1ccc(N2CCN(C)CC2)c(Cl)c1 | / | ? | . | ? | 12µM | /
CN(C)CCNC(=O)c1ccc(-n2c(-c3ccccc3)cc3c2CCCC3)cc1 | / | / | / | / | . | /
Cc1ccc2[nH]c(-c3cccc(F)c3)cc(=O)c2c1 | . | . | . | 15µM | 13µM | .
COc1ccc(/C=N/n2c(N)nc3ccccc32)cc1OC | . | ? | . | . | 5.36µM | .
COc1ccccc1CNC(=O)CSc1nc(=O)[nH]c2c1CCC2 | / | / | / | / | . | /
O=C1c2ccccc2C(=O)c2c1ccc(O)c2O | . | / | / | / | / | .
COc1ccc(Cl)cc1NC(=O)c1c(NCc2cccs2)sc2c1CCCC2 | / | / | / | / | . | /
Oc1ccc(-c2[nH]nc(-c3ccccc3)c2-c2nc3ccccc3[nH]2)cc1 | . | . | . | . | . | .
COc1ccc(-c2nc3ccccn3c2Cl)cc1 | / | 3.16µM | 0.794µM | 1.16µM | 0.426µM | /
CCOC(=O)c1[nH]c(C)c(CCC(=O)N2CCN(c3cc(Cl)ccc3C)CC2)c1C | / | / | / | / | . | /
COc1ccc(/C(N)=N/OC(=O)c2cccc([N+](=O)[O-])c2)cc1 | ? | . | . | ? | 19µM | .
O=C(NC1CCN(Cc2ccccc2)CC1)c1ccc2c(c1)OCCCO2 | / | . | . | . | . | /
Cc1ccc(-c2csc(NC(=O)c3ccc(-c4ccccc4)cc3)n2)o1 | . | . | . | 18µM | 4.3µM | .
Cc1ccc(-n2cc(CNCCc3ncc(C)[nH]3)c(-c3ccc(F)cc3)n2)cc1 | . | . | . | . | 27µM | .
Cc1ccc(C=Nc2cccnc2N)cc1 | ? | . | . | . | 6.75µM | .
CCOc1ccc(NC(=O)Nc2cccc(C(=O)O)c2)cc1 | 2µM | ? | 0.089µM | . | 0.027µM | ?
N#C/C(=C\c1cccnc1)c1ccc(Br)cc1 | / | . | . | . | ? | /
Cc1c(C(=O)/C=C/N(C)C)nnn1-c1ccc(Cl)cc1Cl | / | . | . | . | ? | /
Cc1nn2c(=O)cc(COC(=O)c3ccc(NC(=O)c4cccs4)cc3)nc2s1 | / | / | / | / | . | /
c1cnc(SCCOc2cccc3ccccc23)nc1 | . | ? | 2.24µM | 11.6µM | 7.57µM | .
O=C(Nc1ccc2c(c1)nc1n2CCOC1)c1ccccc1 | . | 2.2µM | 3.2µM | ? | 15µM | .
CCN(C(=O)Cn1cc(C(=O)c2ccc(F)cc2)c(=O)c2ccc(C)nc21)c1cccc(C)c1 | / | / | / | / | . | /
CC(=O)c1cccc(Nc2nc(-c3sc(N)nc3C)cs2)c1 | / | . | . | . | 17µM | /
COc1ccc(Cl)cc1NC(=O)COC(=O)C1CC1 | / | . | . | . | / | /
CCc1ccccc1NC(=O)c1sc(-n2nc(C)c(Cc3ccc4c(c3)OCO4)c2C)nc1C | / | / | / | / | . | /
SMILES | SMN2 splice up | NPC1 promoter act | Rab9 promoter act | ELG1 genotox | FLuc modulator | Luc counter
CCc1nnc(NC(=O)CSc2nc(C)c3c(c2C#N)CCCC3)s1 | / | ? | ? | . | 8.5µM | /
Cc1cccc(-n2c(CCN3C(=O)c4ccccc4C3=O)nc3ccccc3c2=O)n1 | . | . | . | . | . | .
COC(=O)c1nn(-c2ccc3c(c2)OCO3)cc1O | ? | ? | . | ? | 10.7µM | ?
COc1cccc(OCc2cc(C(=O)N(C)CCC3CCCCO3)no2)c1 (configuration not stated) | / | ? | ? | . | ? | /
Cc1ccc(-c2cc3c(nn2)-c2ccccc2C3=O)cc1 | / | ? | ? | ? | 0.0757µM | /
COc1ccc(/C=C(\C#N)c2cc(OC)c(OC)cc2[N+](=O)[O-])cc1 | / | . | . | . | 9.53µM | /

Source: PubChem BioAssay
